Among the data in PubChem BioAssay (NCI) are growth values, retold here.

Each structure is given as a SMILES string. This is part of a sample that, as a whole, favours compounds with a hit. Of some 83,000 tested, about 20% had one in any assay.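 Method: cells in 96-well plates; compound added at one concentration; 48 h incubation; percent growth measured; values under 10 scored active.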 Activity calls are given as the source filed them.

The subject of this test is HL-60(TB) leukemia. The experiment in a line: NCI-60 one-dose screen, 48 h (100 = growth as untreated, 0 = no growth, -100 = all killed). The settings on record: 10 µM unless noted.
Take `CC(C)(C)c1ccc(-c2nnc(-c3nc4ccccc4nc3Cl)o2)cc1`: the growth was 13.6% (inactive).

Take `CC(=O)Nc1ccc(NC(=O)Nc2cccc(-c3nc(-c4ccc(NC(=O)c5cccnc5)cc4Cl)no3)c2)cc1C(F)(F)F`: the growth is -39.1% (active).

For the molecule `CNC(=O)c1cc(Oc2ccc3nc(NC(=O)c4cccc(OC(F)(F)F)c4)sc3c2)ccn1`, the growth was 67.5% (inactive).

`Cc1ccc(-c2csc(N/N=C/c3cccs3)n2)cc1`: the growth is 84.2% (inactive).

Turning to `CN1CCN(Cc2ccc(NC(=O)c3cncc(C#Cc4cnc5ccc(OCC(F)F)nn45)c3)cc2C(F)(F)F)CC1`, the growth is -52.2% (active).

In the case of `CCc1cc2c(cc1Cl)nc1c(=O)[nH]c(=O)nc-1n2CCOCC(C)C`, the growth is 51.2% (inactive).

As to `CCCCCc1ccc(S(=O)(=O)Nc2cccc(-c3csc(NC(=O)CN4CCN(C)CC4)n3)c2)cc1`, the growth was 35.8% (inactive).

On to `Cc1ccc(Nc2ncnc3c2c(C)nn3-c2ccc([N+](=O)[O-])cc2)cc1`, for which the growth was 96.7% (inactive).

Take `O=C(NNc1nc2cc(F)ccc2n2cccc12)c1ccncn1`: the growth was -4.33% (active).

With `COc1cc(/C=N/n2cnc3oc(-c4ccccc4)cc3c2=N)cc(CN2CCOCC2)c1O`, the growth is 88.9% (inactive).

`COc1ccc(CCN2C(=O)/C(=C/c3nc(CO)cs3)SC2=S)cc1`: the growth was 59.4% (inactive).

As to `CCc1ccc(NC(=O)N[C@@H](Cc2cccc(F)c2)C(=O)N[C@@H]2C(=O)N3CCC[C@H]3C(=O)N3CCCC[C@H]3C(=O)N[C@@H](C)C(=O)N3C[C@H](C)C[C@H]3C(=O)O[C@H]2C)c(F)c1`, the growth is 8.27% (active).
